# Measured values taken from PubChem BioAssay (NCATS).
# Inconclusive results are not listed. A call without a number means that no potency is given here. The source made the active and inactive calls. Calls come from the whole dose curve; as a rule, active = well fitted inhibition curve with a large enough effect; inconclusive = small, poorly fitted or top-dose-only effect; inactive = flat fitted curve, though single readings scatter.
# Biological target: Calcium and integrin-binding protein 1 (Homo sapiens) (UniProt Q99828)
# Experiment: Primary qHTS for Identification of Calcium Integrin Binding Protein 1 (CIB1) Competitor (AID 1508620)
# Conditions: CIB1-GST / FITC-alphaIIb peptide fluorescence polarization; series mostly up to 114 µM
# Source text: Assay Provider: Ulhas P. Naik, PhD Sidney Kimmel Medical College Thomas Jefferson University, Philadelphia, PA Primary function of platelets is to maintain hemostasis. At the site of vascular injury, platelets adhere to adhesive proteins such as collagen and von Willebrand factor. Adherent platelets are activated and generate soluble platelet agonists such as thrombin, ADP and thromboxane A2. Following exposure of circulating platelets to these agonists, results in platelet shape change, granule secretion and activation of platelet integrin alphaIIb-beta3. Ligand binding to activated integrin alphaIIb-beta3 triggers outside-in signaling, leading to platelet aggregation, stabilization of platelet plug, and clot retraction. Upon atherosclerotic plaque rupture also causes platelet plug formation, which underlies a number of cardiovascular diseases such as myocardial infraction and stroke. A number of anti-platelet drugs such as aspirin, clopidogrel, prasugrel, vorapaxar, and eptifibatide are currently available to prevent the thrombotic complications. However, these anti-platelet agents have several limitations including inherent variability in individual responses, developing resistance, and serious bleeding side effects. For these reasons they are not suitable for long-term protection. Based on the experiences with current anti-platelet drugs, it appears that the most useful therapeutic approach is to intersect the secondary responses such as integrin outside-in signaling or recruitment of platelets by TxA2 and secreted ADP. Compounds, which can largely preserve the primary hemostatic function of platelets but inhibit secondary response will be most desired therapeutic agents for treatment of cardiovascular disease. CIB1 is a calcium integrin binding protein, which specifically interact with the alphaIIb subunit of integrin alphaIIb-beta3. Binding of CIB1 to alphaIIb regulates the outside-in signaling in platelets, which is needed for thrombus stabilization and thrombus growth. […] Therefore, we propose that discovery of a small molecule that can prevent the association of CIB1 and alphaIIb-beta3 will be a potential anti-platelet agent that can block the thrombus formation without undue effect on hemostasis. Reference: [1] Naik MU, Nigam A, Manrai P, et al. CIB1 deficiency results in impaired thrombosis: the potential role of CIB1 in outside-in signaling through integrin alpha IIb beta 3. J Thromb Haemost.
# PROTOCOL TABLES SEQUENCE No. (1, 2, 3, etc.); […] (e.g., Cells, Incubation, Reagent, etc.); VALUE and DESCRIPTION. 1; Reagent; 3 uL; Protein or buffer (4/3x) 2; Compound; 46 nL; Control inhibitor / compound library 3; Time; 15 min; Room temperature incubation 4; Reagent; 1 uL; Fluorescent labeled peptide (4x) 5; Time; 1000 rpm; Centrifuge 6; Time; 15 min; Room temperature incubation 7; Detection; Ex 480/ Em 540; ViewLux Fluorescence Read NOTES (numbers refer to sequence above) 1; Protein Mixture: C1B1-GST (final concentrations of 1 uM). […] 3; Room temperature incubation. 4; Fluorescent Labeled Peptide: FITC-aIIb (final concentration of 100 nM). Sequence of alphaIIb peptide: Acetyl-[…]-FITC (purity is 95.83%). 5; Centrifuge 1000 rpm (164 g) for 15 seconds. 6; Room temperature incubation. 7; ViewLux Fluorescent Polization Read: excitation = 480(20) / emission = 540(25) S and P; FITC Dichroic mirror.
# Potency is the fitted concentration of half-maximal effect.
# Chain of Calcium and integrin-binding protein 1 (Homo sapiens) (Q99828 whole entry, looked up): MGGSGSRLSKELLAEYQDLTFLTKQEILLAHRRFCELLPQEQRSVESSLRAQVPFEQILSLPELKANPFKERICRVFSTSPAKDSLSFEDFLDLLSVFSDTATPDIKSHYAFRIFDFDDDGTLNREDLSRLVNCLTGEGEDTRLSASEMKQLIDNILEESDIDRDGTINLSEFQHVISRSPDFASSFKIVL
row,Compound,Potency
1,COc1ccc(C(=O)Nc2ccc(-c3nc4ccccc4[nH]3)cc2)cc1F,inactive
2,O=C(c1cc2sccc2n1Cc1ccccc1)N(CCc1ccc(O)c(O)c1)Cc1ccccc1,inactive
3,C=CCNc1nnc(-c2cccc3ccccc23)o1,inactive
4,O=C(O)c1ccc(S(=O)(=O)N[C@H](Cc2ccc(O)cc2)C(=O)O)cc1,inactive
5,COc1ccc(C2C3=C(N=CN(CCN4CCOCC4)C3N)Oc3ccccc32)cc1OC (stereo not given),inactive
6,Oc1cc(-c2ccc(N3CCCCC3)nc2)cc2cccnc12,inactive
7,CC(=O)Nc1sc2c(c1-c1nc3ccccc3o1)CCN(C(C)C)C2,50.1 µM (active)
8,COc1ccc(C2=Nn3c(nnc3-c3ccc(OC)c(OC)c3)SC2)cc1,inactive
9,Cc1csc(CNc2ncnc3ccc(-c4ccccc4Cl)cc23)c1,inactive
10,O=C1CCCC2=C1C(c1[nH]ncc1Cl)N=C(Nc1nc3c(Br)cccc3o1)N2 (stereo not given),inactive
11,Cc1ccc(OCCn2c(CCNC(=O)c3ccccc3)nc3ccccc32)cc1,inactive
12,Cc1ccnc(NC(=S)NC2CN(c3cccc(C(F)(F)F)c3)C2)c1,inactive
13,Cc1cc(N[S+](=O)([O-])c2cc3c(cc2Cl)CCC(=O)N3)ccc1Cl,inactive
14,O=C1CCCC2=C1C(c1ccncc1Cl)N=C(Nc1nc3ccccc3o1)N2 (stereo not given),inactive
15,CSc1cnc(-c2ccccc2C(C)C)nc1NCc1ccc(-c2cccnc2)cc1,inactive
16,COc1ccc(C(=O)NCC(=O)OC(C(=O)Nc2cc(C(F)(F)F)ccc2Cl)c2ccccc2)cc1OC (stereo not given),inactive
17,O=[S+]([O-])(Nc1cnc2ccccc2c1)c1ccc(NCc2ccc(Cl)cc2O)cc1,inactive
18,O=C1CCCC2=C1C(c1[nH]ncc1Cl)NC(=NCCc1ccccc1)N2 (stereo not given),inactive
19,NC(=O)C1CCN(c2nc(-c3ccccc3Br)cs2)CC1,inactive
20,N#Cc1nc(Nc2cc(F)cc(F)c2)nc(Nc2cc(F)cc(F)c2)n1,inactive

row,Compound,Potency
1,NCCCNc1ncnc2ccc(-c3ccc4c(c3)OCO4)cc12,inactive
2,Cc1cc2c(s1)c1cnn(Cc3c(F)ccc(C)c3Cl)c(=O)c1n2C,inactive
3,O=[S+]([O-])(c1c(F)cccc1F)N1CCN([S+](=O)([O-])c2csc3ccccc23)CC1,inactive
4,O=S(=O)(c1cccc(-c2n[nH]c(=S)n2-c2ccccc2)c1)N1CCCC1,inactive
5,Cc1cccc(C2N=C(Nc3nc4ccccc4o3)NC3=C2C(=O)CCC3)c1 (stereo not given),inactive
6,Cc1nc(NCc2ccc(-c3ccnc(C(F)(F)F)c3)cc2)c2ccccc2n1,inactive
7,Cc1cccc(-n2cnc3cc(C(=O)N4CCC(C(F)(F)F)CC4)ccc32)c1,inactive
8,CCCCNc1nc(C)nc2c1nc(-c1ccccc1)n2C1CCN(Cc2ccccc2)C1 (stereo not given),inactive
9,COc1ccc(C(=O)Nc2ccc(-c3nc4ccccc4[nH]3)cc2)cc1C(F)(F)F,inactive
10,Cc1nnc(-c2cnn(C)c2N)n1CCCc1ccccn1,inactive
11,CC(C)(C)OC(=O)N1CCN(c2ccc(NCc3cccc(-c4ccc(C#N)cc4)n3)cc2)CC1,inactive
12,CN1CCN(c2nn3c(=O)c4ccccc4nc3s2)CC1,inactive
13,Cc1cc2c(s1)c1cnn(Cc3cccc(Br)c3)c(=O)c1n2C,inactive
14,O=C(NCCc1nc2ccccc2n1CCOc1ccc(F)cc1)C1CCCCC1,inactive
15,CCOC(=O)C1CCN(c2ncc(-c3ccc4c(c3)OCCCO4)s2)CC1,inactive
16,CC(C)Oc1cccc(-c2csc(N3CCC(C(N)=O)CC3)n2)c1,inactive
17,CC(=O)c1ccc(N2CCN(C(=O)c3ccc4c(c3)CC(=O)N4)CC2)cc1,inactive
18,CC(=O)N1CCN(c2ccc(NCc3ccco3)cc2)CC1,inactive
19,CCCCN1C(=O)c2ccccc2NC1c1ccc(OC)c(COc2ccc(NC(C)=O)cc2)c1 (stereo not given),inactive
20,CN(Cc1ccco1)c1ncnc2ccc(-c3ccoc3)cc12,inactive
